Records with an inconclusive call do not appear. The source made the active and inactive calls. Unless noted, the call rests on the fitted dose curve; in most records, active means well fitted curve in the direction sought with a large enough effect; inconclusive means small, poorly fitted or top-dose-only effect, or another doubt; inactive means no such curve, though single readings can be large; an effect the other way counts as inactive or inconclusive.
How the values were obtained:
[1] = molecular target: Lysosomal acid glucosylceramidase (Homo sapiens) (UniProt P04062); assay: Glucocerebrosidase-p2 (AID 348; in the data active means potency below about 10 µM; further: potency means the concentration at half of the fitted maximal effect); conditions: purified GBA, blue fluorogenic substrate, 40 min
Chain of Lysosomal acid glucosylceramidase (Homo sapiens) (P04062 whole entry, looked up): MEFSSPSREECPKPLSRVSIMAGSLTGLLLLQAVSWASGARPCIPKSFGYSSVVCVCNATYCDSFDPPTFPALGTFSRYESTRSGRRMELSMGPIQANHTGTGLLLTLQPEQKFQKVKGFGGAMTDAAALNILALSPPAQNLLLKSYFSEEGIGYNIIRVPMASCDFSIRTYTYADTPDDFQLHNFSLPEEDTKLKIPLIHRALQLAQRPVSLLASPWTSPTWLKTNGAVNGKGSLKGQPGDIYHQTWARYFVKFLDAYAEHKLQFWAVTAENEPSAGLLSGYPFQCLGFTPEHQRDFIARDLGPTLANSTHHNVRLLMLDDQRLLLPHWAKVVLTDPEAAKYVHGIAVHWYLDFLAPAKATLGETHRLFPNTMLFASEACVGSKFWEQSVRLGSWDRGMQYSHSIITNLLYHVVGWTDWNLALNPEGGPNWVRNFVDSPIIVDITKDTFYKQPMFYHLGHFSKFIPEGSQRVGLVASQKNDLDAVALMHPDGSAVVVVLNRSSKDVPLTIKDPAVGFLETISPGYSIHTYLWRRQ
Procedure, shortened: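 Compounds titrated from 0.6 nM upwards against 0.2 nM enzyme in pH 5.9 citric acid/KH2PO4, taurocholate, tween-20; blue fluorogenic substrate 80 uM, 40 min room temperature, stopped and read Ex 365/Em 440 for AC50.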

[2] = AP1 Signaling Pathway (AID 357; active means well fitted curve in either direction with a large enough effect, not every such curve was filed as active; further: on the % scale 0 is the no-effect control and ±100 the full control effect); conditions: ME-180 AP-1-bla reporter, EGF-induced, beta-lactamase ratio, 5 h; at 7.69 µM (top of the series) unless noted
Procedure, shortened: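 ME-180 cells with beta-lactamase reporter under AP-1 response element, stimulated with EC50 EGF; compounds tested in titration series, 5 h at 37 °C. CCF4 substrate added 2.5 h at room temperature; 460/530 nm emission ratio gave %activity and AC50.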

[3] = molecular target: Cytochrome P450 1A2 (Homo sapiens) (UniProt P05177); assay: p450-cyp1a2 (AID 410; calls by dose curve; further: potency means the concentration at half of the fitted maximal effect); conditions: recombinant CYP1A2, luciferin-ME demethylation, luminescence; series mostly up to 57 µM
Chain of Cytochrome P450 1A2 (Homo sapiens) (P05177 whole entry, looked up): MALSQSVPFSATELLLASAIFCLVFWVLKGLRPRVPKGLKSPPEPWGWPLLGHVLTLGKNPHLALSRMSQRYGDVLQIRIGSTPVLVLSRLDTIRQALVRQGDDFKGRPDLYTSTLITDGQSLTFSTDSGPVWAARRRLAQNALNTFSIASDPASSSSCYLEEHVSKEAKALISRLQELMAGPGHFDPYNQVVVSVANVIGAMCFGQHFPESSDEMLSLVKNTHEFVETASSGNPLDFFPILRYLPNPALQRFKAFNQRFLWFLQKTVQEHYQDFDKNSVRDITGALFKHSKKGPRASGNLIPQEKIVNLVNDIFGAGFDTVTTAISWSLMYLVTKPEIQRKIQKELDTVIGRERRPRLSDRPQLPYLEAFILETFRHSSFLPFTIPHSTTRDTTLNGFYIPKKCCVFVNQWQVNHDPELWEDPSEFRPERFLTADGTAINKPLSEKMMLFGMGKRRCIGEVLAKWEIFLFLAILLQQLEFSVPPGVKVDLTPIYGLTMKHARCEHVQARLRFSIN
Procedure, shortened: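 Human CYP1A2 (20nM) demethylated Luciferin-ME at its Km (100uM) in 100mM KPO4. After 10 min compound preincubation, NADPH regeneration ran the reaction 60 min at room temperature. Luciferin was read by luminescence, normalized to 57 uM furafylline.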

[4] = NFAT Signaling Pathway (AID 444; active means well fitted curve in either direction with a large enough effect, not every such curve was filed as active;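 further: carbachol stimulus at about its EC50 of 1 µM final; on the % scale 0 is the no-effect control and ±100 the full control effect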); conditions: Jurkat NFAT-bla M1, carbachol, beta-lactamase ratio, 5 h; at 7.69 µM (top of the series) unless noted
Procedure, shortened: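 Read-out: CCF4 FRET ratio (460 nm/530 nm) after 1 h RT dye loading, used for %activity and AC50 from titration series. Cells: Jurkat NFAT-β-lactamase/M1 line, treated with compound plus 1 uM carbachol for 5 h, 37 °C.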

[5] = Stat Signaling Pathway (AID 446; active means well fitted curve in either direction with a large enough effect, not every such curve was filed as active;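 further: ME-180 cervical cancer cells given 40 pM IL-6 alongside compound; SIE-controlled beta-lactamase reporter measured as 460/530 nm FRET emission ratio; on the % scale 0 is the no-effect control and ±100 the full control effect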); conditions: ME-180 SIE beta-lactamase reporter, IL-6 stimulated, 5 h; at 7.69 µM (top of the series) unless noted
Procedure, shortened: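 IL-6/STAT signaling read in ME-180 cells via an SIE beta-lactamase reporter. Stimulus was 40 pM IL-6 (its AC50) for 5 hrs, so both activation and inhibition register.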

[6] = molecular target: Glucocorticoid receptor (Homo sapiens) (UniProt P04150); assay: GR-GFP Redistribution (AID 450;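 active means compounds whose dose series gives a full or clear partial fitted curve of increased nuclear translocation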; further: potency means the concentration at half of the fitted maximal effect); conditions: U2OS GR-GFP nuclear translocation, laser cytometry, 2 h
Chain of Glucocorticoid receptor (Homo sapiens) (P04150 whole entry, looked up, the tested form may be a part): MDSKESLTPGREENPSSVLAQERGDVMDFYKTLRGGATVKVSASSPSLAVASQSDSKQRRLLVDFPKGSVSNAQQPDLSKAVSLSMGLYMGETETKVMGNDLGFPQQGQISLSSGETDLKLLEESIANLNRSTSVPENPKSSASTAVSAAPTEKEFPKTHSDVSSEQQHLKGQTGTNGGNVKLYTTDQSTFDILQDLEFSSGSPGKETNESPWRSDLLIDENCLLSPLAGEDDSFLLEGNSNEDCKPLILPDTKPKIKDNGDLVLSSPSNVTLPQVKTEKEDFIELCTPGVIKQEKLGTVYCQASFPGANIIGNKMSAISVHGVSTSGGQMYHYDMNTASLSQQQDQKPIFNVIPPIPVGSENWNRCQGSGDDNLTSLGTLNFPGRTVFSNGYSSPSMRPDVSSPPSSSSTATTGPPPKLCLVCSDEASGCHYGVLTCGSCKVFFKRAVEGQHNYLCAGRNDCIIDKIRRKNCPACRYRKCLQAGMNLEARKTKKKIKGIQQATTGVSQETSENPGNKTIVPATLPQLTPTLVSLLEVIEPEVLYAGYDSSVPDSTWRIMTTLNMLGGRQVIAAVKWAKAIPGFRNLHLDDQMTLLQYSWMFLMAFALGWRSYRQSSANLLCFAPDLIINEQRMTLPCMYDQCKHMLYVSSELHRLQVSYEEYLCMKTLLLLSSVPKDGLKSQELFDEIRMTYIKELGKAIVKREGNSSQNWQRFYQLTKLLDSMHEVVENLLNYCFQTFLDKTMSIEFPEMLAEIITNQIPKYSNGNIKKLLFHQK

[7] = molecular target: Glucocorticoid receptor (Homo sapiens) (UniProt P04150); assay: GR-EFC Redistribution (AID 451; calls by dose curve; further: potency means the concentration at half of the fitted maximal effect); conditions: CHO-K1 GR-EFC translocation, beta-gal luminescence, 2 h
Procedure, shortened: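 Translocation of GR-ED fusion to nuclear EA restores b-gal, read by luminescence after 1 h room-temperature detection. Engineered CHO-K1 biosensor cells, 1,000/well, exposed 2 h at 37 C to titrations up to 46 uM final.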

[8] = molecular target: Mitogen-activated protein kinase 10 (Mus musculus) (UniProt Q61831); assay: JNK3 AlphaScreen Assay (AID 530; active means well fitted curve in either direction with a large enough effect, not every such curve was filed as active;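 further: kinase came from lysate of stimulated human HepG2 cells; signal reports phosphorylation of biotinylated GST-cJun 1-79 at Ser73 with 10 µM ATP; on the % scale 0 is the no-effect control and ±100 the full control effect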); conditions: JNK3 lysate, c-Jun phosphorylation; series mostly up to 57.1 µM
Procedure, shortened: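 Room-temperature AlphaScreen kinase assay; pre-activated HepG2 lysate as JNK3 source, biotin-GST-cJun(1-79) substrate, 10 uM ATP, compound 15 min preincubation.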

[9] = molecular target: Cytochrome P450 2C19 (Homo sapiens) (UniProt P33261); assay: qHTS Assay for Inhibitors and Substrates of Cytochrome P450 2C19 (AID 899); conditions: recombinant CYP2C19, luciferin-H EGE luminescence; series mostly up to 57.1 µM; further: nearly all actives have a fitted effect of over 60% in size; further: potency means the concentration at half of the fitted maximal effect
Chain of Cytochrome P450 2C19 (Homo sapiens) (P33261 whole entry, looked up): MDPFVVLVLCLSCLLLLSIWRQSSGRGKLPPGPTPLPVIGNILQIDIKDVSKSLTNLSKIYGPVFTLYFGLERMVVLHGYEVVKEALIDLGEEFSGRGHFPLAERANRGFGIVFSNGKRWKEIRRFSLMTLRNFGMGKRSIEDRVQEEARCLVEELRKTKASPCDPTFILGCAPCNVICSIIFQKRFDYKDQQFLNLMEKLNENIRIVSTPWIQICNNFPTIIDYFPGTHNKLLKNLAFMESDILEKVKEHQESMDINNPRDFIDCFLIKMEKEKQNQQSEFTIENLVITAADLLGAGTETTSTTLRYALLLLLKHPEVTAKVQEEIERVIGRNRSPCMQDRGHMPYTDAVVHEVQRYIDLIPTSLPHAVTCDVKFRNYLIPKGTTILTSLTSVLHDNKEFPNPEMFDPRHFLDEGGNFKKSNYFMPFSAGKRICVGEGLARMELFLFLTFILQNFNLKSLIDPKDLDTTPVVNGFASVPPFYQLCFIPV
Procedure, shortened: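 Reactions contain 5nM enzyme, 10uM Luciferin-H EGE (KM) and 50mM KPO4; compound preincubates 10 min at 37C, NADPH regeneration starts turnover for 60 min. Luminescence after detection reagent gives activity.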

[10] = qHTS Assay for Lipid Storage Modulators (AID 1519; calls by dose curve); conditions: Drosophila S3 cells, BODIPY lipid droplet/cell ratio, laser cytometry, cells loaded with oleic acid; for activity change, negative = inhibition: at 57.5 µM (top of the series)
Procedure, shortened: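 Cells seeded at 5,000 per well were treated with compounds over a concentration series and loaded with oleic acid (400 uM, as added). Lipid droplet fluorescence (488 nm excitation, 500-530 nm channel) was read by laser-scanning cytometry and normalized to 20 uM Triacsin C.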

[11] = Primary qHTS for small molecule stabilizers of the endoplasmic reticulum resident proteome: Secreted ER Calcium Modulated Protein (SERCaMP) assay (AID 1508630); conditions: SH-SY5Y GLuc-SERCaMP (Gaussia luciferase released on ER calcium loss) secretion, thapsigargin, luminescence; series mostly up to 38.4 µM; further: on the % scale 0 is the no-effect control and ±100 the full control effect
Procedure, shortened: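 GLuc-SERCaMP-expressing SH-SY5Y cells, pretreated 16 h with compound, are challenged with thapsigargin to empty ER calcium stores; after 4 h, coelenterazine is added directly to the medium and luminescence is imaged.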

[12] = molecular target: 3',5'-cyclic-AMP phosphodiesterase 4B (Homo sapiens) (UniProt Q07343); assay: qHTS Assay for Inhibitors of PDE-IV (AID 607; active means well fitted activation curve with a large enough effect in the main read-out, with a control signal flat, not every such curve was filed as active; further: % of control where 0% means no effect); conditions: HEK293 ACTOne CNG channel cells, membrane potential fluorescence; series mostly up to 22.9 µM
Chain of 3',5'-cyclic-AMP phosphodiesterase 4B (Homo sapiens) (Q07343 whole entry, looked up): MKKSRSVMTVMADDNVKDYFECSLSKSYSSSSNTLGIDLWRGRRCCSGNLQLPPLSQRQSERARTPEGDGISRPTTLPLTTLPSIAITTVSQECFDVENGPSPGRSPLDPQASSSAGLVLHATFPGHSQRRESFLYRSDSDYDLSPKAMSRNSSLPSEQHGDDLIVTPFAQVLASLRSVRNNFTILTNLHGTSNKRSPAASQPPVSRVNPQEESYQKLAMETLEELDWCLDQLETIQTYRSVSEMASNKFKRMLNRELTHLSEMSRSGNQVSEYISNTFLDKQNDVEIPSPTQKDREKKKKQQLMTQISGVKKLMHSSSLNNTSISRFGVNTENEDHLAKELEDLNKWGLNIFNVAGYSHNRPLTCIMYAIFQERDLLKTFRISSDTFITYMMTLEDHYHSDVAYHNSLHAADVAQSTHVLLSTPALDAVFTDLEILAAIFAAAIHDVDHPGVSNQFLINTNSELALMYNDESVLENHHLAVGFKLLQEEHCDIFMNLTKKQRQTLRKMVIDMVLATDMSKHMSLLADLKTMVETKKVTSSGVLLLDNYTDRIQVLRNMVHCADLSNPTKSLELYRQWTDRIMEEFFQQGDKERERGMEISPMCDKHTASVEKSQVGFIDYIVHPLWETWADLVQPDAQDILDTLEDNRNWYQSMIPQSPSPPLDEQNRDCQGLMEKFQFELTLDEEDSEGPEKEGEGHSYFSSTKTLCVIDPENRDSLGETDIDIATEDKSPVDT
Procedure, shortened: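 Live HEK293 cells with a modified cyclic nucleotide-gated (CNG) channel report intracellular cAMP via membrane-potential dye fluorescence (ex 535/em 590 nm). Endogenous PDE-IV was targeted. Compounds were tested at up to 22.9 uM final; RO 20-1724 100 uM served as control.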

[13] = molecular target: Cytochrome P450 3A4 (Homo sapiens) (UniProt P08684); assay: qHTS Assay for Activators of Cytochrome P450 3A4 (AID 885); conditions: recombinant CYP3A4, Luciferin-PPXE luminescence, 60 min; series mostly up to 57.1 µM; further: nearly all actives have a fitted effect of over 65% in size
Chain of Cytochrome P450 3A4 (Homo sapiens) (P08684 whole entry, looked up): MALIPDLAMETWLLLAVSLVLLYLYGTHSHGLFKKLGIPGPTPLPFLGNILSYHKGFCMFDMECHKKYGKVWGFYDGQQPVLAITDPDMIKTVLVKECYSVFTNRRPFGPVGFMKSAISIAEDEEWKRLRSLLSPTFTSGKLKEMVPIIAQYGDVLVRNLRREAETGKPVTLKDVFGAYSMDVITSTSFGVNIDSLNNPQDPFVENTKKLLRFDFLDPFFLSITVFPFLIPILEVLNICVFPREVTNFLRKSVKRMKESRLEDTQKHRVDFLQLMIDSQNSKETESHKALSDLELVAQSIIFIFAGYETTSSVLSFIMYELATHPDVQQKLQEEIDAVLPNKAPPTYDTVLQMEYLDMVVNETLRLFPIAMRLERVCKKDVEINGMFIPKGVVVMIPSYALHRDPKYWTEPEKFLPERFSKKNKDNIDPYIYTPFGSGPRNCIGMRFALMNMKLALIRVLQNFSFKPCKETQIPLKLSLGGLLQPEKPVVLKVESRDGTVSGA
Procedure, shortened: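 Quantitative HTS format: compounds preincubated with 20nM human CYP3A4 and Luciferin-PPXE substrate at KM, reaction started by NADPH regeneration, stopped after 60 min, luciferase luminescence read 20 min later.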

[14] = molecular target: Cytochrome P450 3A4 (Homo sapiens) (UniProt P08684); assay: qHTS Assay for Inhibitors and Substrates of Cytochrome P450 3A4 (AID 884); conditions: recombinant CYP3A4, Luciferin-PPXE luminescence; series mostly up to 57.1 µM; further: potency means the concentration at half of the fitted maximal effect; nearly all actives have a fitted effect of over 50% in size
Procedure, shortened: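 20 nM human CYP3A4 with 25 uM Luciferin-PPXE (at KM) in 200 mM KPO4, preincubated 10 min with compound; NADPH regeneration started a 60 min RT reaction. Luciferin detected by luminescence, normalized to 57 uM ketoconazole as full inhibition.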

[15] = molecular target: Cytochrome P450 2D6 (Homo sapiens) (UniProt P10635); assay: qHTS Assay for Inhibitors and Substrates of Cytochrome P450 2D6 (AID 891); conditions: recombinant CYP2D6, luciferin-ME EGE luminescence; series mostly up to 57.1 µM; further: potency means the concentration at half of the fitted maximal effect; nearly all actives have a fitted effect of over 60% in size
Chain of Cytochrome P450 2D6 (Homo sapiens) (P10635 whole entry, looked up): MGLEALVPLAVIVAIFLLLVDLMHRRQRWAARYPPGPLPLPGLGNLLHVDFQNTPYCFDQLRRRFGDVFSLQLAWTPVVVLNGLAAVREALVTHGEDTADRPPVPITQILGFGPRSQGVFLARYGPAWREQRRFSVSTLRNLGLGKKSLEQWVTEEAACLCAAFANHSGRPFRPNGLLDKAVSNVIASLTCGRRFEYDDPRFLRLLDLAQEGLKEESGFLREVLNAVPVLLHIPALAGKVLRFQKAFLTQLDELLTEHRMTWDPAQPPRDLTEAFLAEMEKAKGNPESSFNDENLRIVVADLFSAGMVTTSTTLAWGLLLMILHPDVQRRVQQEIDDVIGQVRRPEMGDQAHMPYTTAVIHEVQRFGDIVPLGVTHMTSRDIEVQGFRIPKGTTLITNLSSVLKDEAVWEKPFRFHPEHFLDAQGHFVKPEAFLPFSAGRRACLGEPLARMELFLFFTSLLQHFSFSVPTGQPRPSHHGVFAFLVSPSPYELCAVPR
Procedure, shortened: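 Human CYP2D6 (5 nM) with 30 uM Luciferin-ME EGE (at Km) in 100 mM KPO4, compound preincubated 10 min, then NADPH regeneration system for 60 min at room temperature. Luciferin read by luminescence; normalized to 1.43 uM quinidine.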

[16] = Confirmation and Secondary Assay for Modulators of Hemoglobin Beta Chain Splicing at IVS2 654 locus (AID 910); conditions: HeLa EGFP-654 splicing reporter, GFP fluorescence, 48 h; series mostly up to 38.3 µM;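 further: HeLa cells stably carrying EGFP split by mutant beta-globin IVS2-654 intron; per-well total GFP intensity by laser scanning cytometry after 2-day treatment; % of control where 0% means no effect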
Procedure, shortened: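 Readout: per-well total peak green fluorescence (488 nm ex, 500–520 nm em) from objects 5–250 µm, reflecting correct splicing of an EGFP-654 reporter. Compounds were applied for 2 days at 37 °C to overnight-plated HeLa EGFP-654 cells; controls were DMSO and 500 nM IVS2-654 PNA.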

[17] = Confirmation and Secondary Assay for Modulators of Hemoglobin Beta Chain Splicing at IVS2 705 locus (AID 930); conditions: HeLa EGFP-705 splicing reporter, GFP fluorescence, 48 h; series mostly up to 38.3 µM;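 further: HeLa cells stably expressing the EGFP-705 splicing reporter; GFP fluorescence per well restored by corrected splicing of the IVS2-705 intron in EGFP; % of control where 0% means no effect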
Procedure, shortened: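 Assay measures total GFP intensity per well in HeLa EGFP-705 cells after 2 days with compound; mis-splicing normally truncates EGFP, so fluorescence indicates corrected splicing.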

[18] = molecular target: Ubiquitin carboxyl-terminal hydrolase 1 (Homo sapiens) (UniProt O94782); assay: Inhibitors of USP1/UAF1: Pilot qHTS (AID 504865); conditions: purified USP1/UAF1, Ub-rhodamine cleavage fluorescence; series mostly up to 54.9 µM; further: nearly all actives have a fitted effect of over 35% in size; further: potency means the concentration at half of the fitted maximal effect
Chain of Ubiquitin carboxyl-terminal hydrolase 1 (Homo sapiens) (O94782 whole entry, looked up): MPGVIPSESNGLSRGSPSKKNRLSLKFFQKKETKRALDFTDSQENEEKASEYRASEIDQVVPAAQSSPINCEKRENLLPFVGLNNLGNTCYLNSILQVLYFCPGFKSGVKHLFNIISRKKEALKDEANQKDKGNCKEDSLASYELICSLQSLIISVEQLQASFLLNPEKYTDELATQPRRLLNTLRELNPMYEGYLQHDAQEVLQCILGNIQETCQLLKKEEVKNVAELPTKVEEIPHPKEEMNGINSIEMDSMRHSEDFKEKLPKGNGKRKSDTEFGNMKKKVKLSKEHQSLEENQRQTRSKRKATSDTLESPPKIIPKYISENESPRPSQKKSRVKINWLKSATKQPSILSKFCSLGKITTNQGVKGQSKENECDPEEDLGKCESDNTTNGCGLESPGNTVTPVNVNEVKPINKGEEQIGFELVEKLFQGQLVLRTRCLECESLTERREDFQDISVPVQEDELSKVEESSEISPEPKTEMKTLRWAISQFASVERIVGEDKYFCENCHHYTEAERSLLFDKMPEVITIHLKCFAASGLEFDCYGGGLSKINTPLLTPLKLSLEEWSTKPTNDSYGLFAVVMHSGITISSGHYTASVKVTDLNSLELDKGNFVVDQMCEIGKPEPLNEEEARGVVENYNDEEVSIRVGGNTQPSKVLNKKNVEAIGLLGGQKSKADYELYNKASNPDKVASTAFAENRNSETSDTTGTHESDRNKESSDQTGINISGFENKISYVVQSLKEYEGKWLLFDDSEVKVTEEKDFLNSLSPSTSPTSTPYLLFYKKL
Procedure, shortened: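 1nM USP1/UAF1 + cpd, 15 min RT; start w/ Ub-Rho 150nM final; kinetic FL 480/540 nm, 6 reads q60 s. Buffer 50mM HEPES pH 7.8, 0.5mM EDTA, 1mM TCEP, 0.01% Tween-20, 0.1 mg/ml BSA.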

[19] = qHTS Assay for Identification of Small Molecule Agonists for Hypoxia Response Element Signaling Pathway (AID 914; active means well fitted activation curve with a large enough effect in the signal ratio, with a control signal flat, not every such curve was filed as active; the % refers to the signal ratio; further: % of control where 0% means no effect); conditions: ME-180 (cervical carcinoma) HRE-bla reporter, beta-lactamase ratio, CoCl2, 17 h; activation: stronger effect = higher value
Procedure, shortened: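 Compounds in a titration series were added to ME-180 reporter cells alongside an EC50 level of CoCl2. After 17 hours, beta-lactamase activity was read as the 460nm/530nm emission ratio of CCF4, giving AC50 values.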

[20] = measured here: cell count channel max response
[21] = measured here: lipid channel max response

N#CCCn1c(=O)cnc2cnc(N3CCOCC3)nc21
23.1%: max response [10, 21]
active: Potency [3] 10 µM
inactive: Potency [1] > 11.4 µM | activity change, negative = inhibition [2] -13.7% | activity change, negative = inhibition [4] -0.169% | activity, negative = inhibition [5] 19.5% | Potency [6] > 9.22 µM | Potency [7] > 46 µM | outcome [8] | Potency [9] | activity change, negative = inhibition [10] 6.47% | Potency [11]
18.1%: max response [10, 20]

COc1ccc(Oc2ncc3nc(-c4ccc(OC)cc4)c(=O)n(Cc4cccs4)c3n2)cc1
active: Potency [3] 15.8 µM
13.2%: max response [10, 20]
21.9%: max response [10, 21]
inactive: Potency [1] > 11.4 µM | activity change, negative = inhibition [2] -28.2% | activity change, negative = inhibition [4] 2.5% | activity, negative = inhibition [5] 8.59% | Potency [6] > 9.22 µM | Potency [7] > 46 µM | outcome [8] | Potency [12] | Potency [13] | activity change, negative = inhibition [10] 6.95% | Potency [11]

c1cncc(CNc2nc(-c3ccoc3)nc3ccccc23)c1
inactive: Potency [1] > 11.4 µM | activity change, negative = inhibition [2] 1.41% | activity change, negative = inhibition [4] -9.01% | activity, negative = inhibition [5] -4.87% | Potency [7] > 46 µM | outcome [8] | Potency [13] | outcome [16] | outcome [17] | activity change, negative = inhibition [10] 12.2% | Potency [11]
2.22%: max response [10, 20]
16.5%: max response [10, 21]
active: Potency [3] 0.398 µM | Potency [14] 7.94 µM | Potency [15] 5.01 µM | Potency [18] 44.7 µM

CN(C)c1ccc(-c2cc(-n3ccnc3)ncn2)cc1
23%: max response [10, 21]
11.3%: max response [10, 20]
active: Potency [3] 0.158 µM | Potency [14] 0.0631 µM | Potency [15] 7.94 µM | Potency [9] 7.94 µM
inactive: Potency [1] > 11.4 µM | activity change, negative = inhibition [2] 2.17% | activity change, negative = inhibition [4] 9.75% | activity, negative = inhibition [5] 15.9% | Potency [6] > 46 µM | Potency [7] > 46 µM | outcome [8] | Potency [12] | Potency [13] | outcome [16] | outcome [17] | activity change, negative = inhibition [10] 9.39% | Potency [11]

COc1ccccc1-c1nccc(NCc2cnc(C)cn2)n1
active: Potency [3] 12.6 µM
inactive: Potency [1] > 11.4 µM | activity change, negative = inhibition [2] 6.33% | activity change, negative = inhibition [4] 2.9% | activity, negative = inhibition [5] 18.3% | Potency [7] > 46 µM | outcome [8] | Potency [12] | Potency [13] | outcome [16] | activation [19] 3.22% | outcome [17] | activity change, negative = inhibition [10] 11.7% | Potency [18] | Potency [11]
16.8%: max response [10, 20]
27.7%: max response [10, 21]

From PubChem BioAssay (NCATS)
